According to PubChem BioAssay (NCATS):
Records with an inconclusive call do not appear. The source made the active and inactive calls. Calls come from the whole dose curve; as a rule, active = well fitted curve in the direction sought with a large enough effect; inconclusive = small, poorly fitted or top-dose-only effect, or another doubt; inactive = no such curve, though single readings can be large; an effect the other way counts as inactive or inconclusive.

Experiments:
[1] = Quantitative High-Throughput drug screen in 47 multiple myeloma cell lines against the NCATS MIPE library collection: KMS12BM_JCRB cell viability assay (AID 1918971); note: nearly all actives have a fitted effect of over 35% in size
How it was run: (§1)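 CellTiter-Glo luminescence (ATP) after 48 h compound exposure, 37C/5% CO2; 500 cells/well; MIPE 4.0 approved/investigational drugs pinned in; DMSO = 100%, media only = 0% viability.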

[2] = Quantitative High-Throughput drug screen in 47 multiple myeloma cell lines against the NCATS MIPE library collection: KMS26_JCRB cell viability assay (AID 1918975); note: nearly all actives have a fitted effect of over 45% in size
How it was run: as §1

[3] = Quantitative High-Throughput drug screen in 47 multiple myeloma cell lines against the NCATS MIPE library collection: MOLP8_DSMZ cell viability assay (AID 1918977); note: nearly all actives have a fitted effect of over 45% in size
How it was run: (§2)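 MIPE 4.0 approved/investigational drugs; 500 cells/well; 48 h 37 °C humidified 5% CO2; CTG luminescence readout; DMSO = 100%, media = 0% viability.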

[4] = Quantitative High-Throughput drug screen in 47 multiple myeloma cell lines against the NCATS MIPE library collection: NCIH929_DSMZ cell viability assay (AID 1918978); note: nearly all actives have a fitted effect of over 35% in size
How it was run: as §2

[5] = Quantitative High-Throughput drug screen in 47 multiple myeloma cell lines against the NCATS MIPE library collection: MM1R_ATCC cell viability assay (AID 1918981); note: nearly all actives have a fitted effect of over 35% in size
How it was run: as §2

[6] = Quantitative High-Throughput drug screen in 47 multiple myeloma cell lines against the NCATS MIPE library collection: LP1_DSMZ cell viability assay (AID 1918982); note: nearly all actives have a fitted effect of over 35% in size
How it was run: as §2

[7] = Quantitative High-Throughput drug screen in 47 multiple myeloma cell lines against the NCATS MIPE library collection: OPM1_PLB cell viability assay (AID 1918989); note: nearly all actives have a fitted effect of over 40% in size
How it was run: as §2

[8] = Quantitative High-Throughput drug screen in 47 multiple myeloma cell lines against the NCATS MIPE library collection: SKMM1_PLB cell viability assay (AID 1919863); conditions: SKMM1 myeloma viability, CellTiter-Glo ATP, 48 h; viability: stronger effect = lower value; note: nearly all actives have a fitted effect of over 35% in size; for viability: series mostly up to about 46 µM
How it was run: as §2

[9] = Quantitative High-Throughput drug screen in 47 multiple myeloma cell lines against the NCATS MIPE library collection: XG6_PLB cell viability assay (AID 1919865); note: nearly all actives have a fitted effect of over 40% in size
How it was run: as §2

[10] = Quantitative High-Throughput drug screen in 47 multiple myeloma cell lines against the NCATS MIPE library collection: KMS28PE_JCRB cell viability assay (AID 1918983); note: nearly all actives have a fitted effect of over 35% in size
How it was run: as §2

[11] = Quantitative High-Throughput drug screen in 47 multiple myeloma cell lines against the NCATS MIPE library collection: L363_DSMZ cell viability assay (AID 1918984); note: nearly all actives have a fitted effect of over 40% in size
How it was run: as §2

[12] = Quantitative High-Throughput drug screen in 47 multiple myeloma cell lines against the NCATS MIPE library collection: OCIMY5_PLB cell viability assay (AID 1918988); note: nearly all actives have a fitted effect of over 65% in size
How it was run: as §2

[13] = Quantitative High-Throughput drug screen in 47 multiple myeloma cell lines against the NCATS MIPE library collection: KMS20_JCRB cell viability assay (AID 1918973); note: nearly all actives have a fitted effect of over 45% in size
How it was run: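 Myeloma cells (500 per well) were exposed to MIPE 4.0 compounds by pin transfer and incubated 48 hours at 37C, 5% CO2. Viability was read as ATP by CellTiter-Glo luminescence, normalised to DMSO (100%) and media-only (0%) wells.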

[14] = Quantitative High-Throughput drug screen in 47 multiple myeloma cell lines against the NCATS MIPE library collection: OCIMY1_PLB cell viability assay (AID 1918979); note: nearly all actives have a fitted effect of over 35% in size; for viability: series mostly up to about 46 µM
How it was run: as §2

[15] = Quantitative High-Throughput drug screen in 47 multiple myeloma cell lines against the NCATS MIPE library collection: KMS34_JCRB cell viability assay (AID 1918985); note: nearly all actives have a fitted effect of over 40% in size
How it was run: as §2

[16] = Quantitative High-Throughput drug screen in 47 multiple myeloma cell lines against the NCATS MIPE library collection: OCIMY7_PLB cell viability assay (AID 1918987); note: nearly all actives have a fitted effect of over 65% in size
How it was run: as §2

[17] = Quantitative High-Throughput drug screen in 47 multiple myeloma cell lines against the NCATS MIPE library collection: MM1S_ATCC cell viability assay (AID 1918980); note: nearly all actives have a fitted effect of over 45% in size
How it was run: as §2

[18] = Quantitative High-Throughput drug screen in 47 multiple myeloma cell lines against the NCATS MIPE library collection: U266_ATCC cell viability assay (AID 1919864); note: nearly all actives have a fitted effect of over 35% in size
How it was run: as §2

[19] = Quantitative High-Throughput drug screen in 47 multiple myeloma cell lines against the NCATS MIPE library collection: KMS12PE_JCRB cell viability assay (AID 1918972); note: nearly all actives have a fitted effect of over 30% in size
How it was run: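 Approved and investigational drugs from MIPE 4.0 were added by pin tool to 500 cells per well. After 48 hours at 37C, ATP-based CellTiter-Glo luminescence indicated remaining viability.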

[20] = Quantitative High-Throughput drug screen in 47 multiple myeloma cell lines against the NCATS MIPE library collection: MMM1_PLB cell viability assay (AID 1918976); note: nearly all actives have a fitted effect of over 35% in size
How it was run: as §2
Potency is the fitted concentration of half-maximal effect.

S=c1nc[nH]c2nc[nH]c12
inactive: Potency [3] | viability [8] 104%
active: Potency [1] 13.2 µM | Potency [2] 5.9 µM | Potency [4] 2.96 µM | Potency [5] 7.43 µM | Potency [6] 10.5 µM | Potency [7] 1.66 µM | Potency [9] 2.35 µM

O=C(CCc1ccc(O)cc1)c1c(O)cc(O)cc1O
active: Potency [1] 0.332 µM | Potency [2] 0.166 µM | Potency [5] 0.148 µM | Potency [10] 0.935 µM | Potency [11] 0.935 µM | Potency [12] 0.132 µM | Potency [7] 1.18 µM | Potency [8] 1.05 µM | Potency [9] 0.118 µM

COc1ccccc1N1CCN(CCN(C(=O)C2CCCCC2)c2ccccn2)CC1
inactive: Potency [1] | Potency [2] | Potency [3] | Potency [14] | Potency [6] | Potency [15] | Potency [7] | viability [8] 126%
active: Potency [13] 5.26 µM | Potency [4] 8.33 µM | Potency [16] 7.43 µM

O=C(NC(Cc1cc(=O)[nH]c2ccccc12)C(=O)O)c1ccc(Cl)cc1 (centres undefined)
inactive: Potency [1] | Potency [3] | Potency [4] | Potency [14] | Potency [5] | Potency [6] | Potency [7] | viability [8] 118%
active: Potency [9] 26.4 µM

Cc1cccc(CN2CCN(C(c3ccccc3)c3ccc(Cl)cc3)CC2)c1 (centres undefined)
active: Potency [1] 26.4 µM | Potency [13] 6.62 µM | Potency [17] 20.9 µM | Potency [12] 20.9 µM | Potency [7] 20.9 µM | Potency [9] 14.8 µM

O=c1cc(N2CCOCC2)oc2c(-c3ccccc3)cccc12
inactive: Potency [11]
active: Potency [1] 14.8 µM | Potency [2] 7.43 µM | Potency [3] 7.43 µM | Potency [14] 11.8 µM | Potency [17] 14.8 µM | Potency [5] 7.43 µM | Potency [6] 11.8 µM | Potency [10] 10.5 µM | Potency [15] 11.8 µM | Potency [7] 10.5 µM | Potency [8] 14.8 µM | Potency [18] 18.7 µM

CN(C)CCc1c[nH]c2ccc(Cn3cncn3)cc12
inactive: Potency [1] | Potency [2] | Potency [4] | Potency [14] | Potency [5] | Potency [6] | Potency [15] | Potency [7] | viability [8] 127% | Potency [18]

O=Nc1c(-c2c(O)[nH]c3cc(Br)ccc23)[nH]c2ccccc12
active: Potency [1] 16.6 µM | Potency [13] 5.9 µM | Potency [2] 18.7 µM | Potency [3] 16.6 µM | Potency [4] 2.64 µM | Potency [14] 26.4 µM | Potency [17] 11.8 µM | Potency [5] 16.6 µM | Potency [6] 13.2 µM | Potency [10] 23.5 µM | Potency [11] 4.69 µM | Potency [15] 3.32 µM | Potency [7] 5.26 µM | Potency [8] 20.9 µM | Potency [9] 3.32 µM

O=C(CS(=O)Cc1ccco1)NCC=CCOc1cc(CN2CCCCC2)ccn1 (centres undefined)
active: Potency [9] 14.8 µM
inactive: Potency [1] | Potency [13] | Potency [14] | Potency [5] | Potency [6] | Potency [10] | Potency [11] | Potency [15] | viability [8] 134% | Potency [18]

c1ccc2[nH]c(-c3cscn3)nc2c1
inactive: Potency [1] | Potency [13] | Potency [3] | Potency [4] | Potency [5] | Potency [6] | Potency [10] | Potency [15] | Potency [16] | Potency [7] | viability [8] 120%

Cc1c(C(=O)NN2CCCCC2)nn(-c2ccc(Cl)cc2Cl)c1-c1ccc(Cl)cc1
active: Potency [1] 23.5 µM | Potency [19] 14.8 µM | Potency [9] 26.4 µM
inactive: Potency [15]

O=c1ccc2ccc(O)c(O)c2o1
active: Potency [1] 18.7 µM | Potency [13] 16.6 µM | Potency [20] 7.43 µM | Potency [17] 4.18 µM | Potency [16] 8.33 µM | Potency [7] 18.7 µM | Potency [18] 9.35 µM
inactive: Potency [14] | Potency [10]

O=C(O)c1cccc(-c2noc(-c3ccccc3F)n2)c1
active: Potency [1] 16.6 µM | Potency [17] 20.9 µM | Potency [10] 14.8 µM | Potency [8] 9.35 µM
inactive: Potency [13] | Potency [4] | Potency [14] | Potency [6] | Potency [15] | Potency [7] | Potency [9]

NCCCCNCCCN
active: Potency [1] 20.9 µM | Potency [13] 18.7 µM | Potency [2] 3.72 µM | Potency [3] 4.18 µM | Potency [4] 18.7 µM | Potency [14] 10.5 µM | Potency [17] 3.32 µM | Potency [5] 2.96 µM | Potency [6] 16.6 µM | Potency [15] 9.35 µM | Potency [16] 10.5 µM | Potency [12] 14.8 µM | Potency [7] 23.5 µM | Potency [8] 20.9 µM | Potency [18] 7.43 µM

NC(=NCc1ccccc1)NC(=O)c1nc(Cl)c(N)nc1N
active: Potency [13] 7.43 µM | Potency [4] 1.32 µM | Potency [17] 0.935 µM | Potency [11] 23.5 µM | Potency [16] 8.33 µM | Potency [7] 16.6 µM | Potency [18] 1.48 µM
inactive: Potency [1] | Potency [2] | Potency [14] | Potency [5] | Potency [6] | Potency [15] | Potency [12] | viability [8] 140%

Clc1ccc2c(N3CCN(CCCN4CCN(c5ccnc6cc(Cl)ccc56)CC4)CC3)ccnc2c1
inactive: Potency [1] | Potency [13] | Potency [4] | Potency [14] | Potency [5] | Potency [6] | Potency [10] | Potency [11] | Potency [15] | viability [8] 129% | Potency [9]
